Results on 23 compounds are retold here after PubChem BioAssay.

Calls of active or inactive are those of the source.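 Rule for the calls, unless noted: active = compounds whose cell count with miR-34 switched on is under 0.7 times the count with it off; inactive = the rest.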

The nature of test [1]: sensitizers of A549 cells to miR-34 induction, primary screen, imaging, A549 dox-inducible miR-34, nuclei and caspase counts (AID 1347080). Particulars: A549 miR-34 inducible, Hoechst nuclei count, 48 h.
Test [2] can be described thus: survival rescue of mitochondrial mutant cells in low glucose, primary screen, MELAS cybrids, Rieske KO mouse fibroblasts, CellTiter-Glo (AID 1508586;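 active = mean z-score across replicates of 1.96 or higher in either the MELAS or the Rieske mutant cell line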;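 note: z relative to plate mean and SD of compound and empty wells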). On the technique in general: Cellular ATP, detected with luciferase, serves as a proxy for viable cell number.
Where [3] appears, read: stronger effect = lower value, cell number ratio, induced over uninduced.
The mark [4] stands for this setting: measured here: relative caspase fold change +Dox/-Dox.
Where [5] appears, read: measured here: total cells with miR-34 induction, stronger effect = lower value.
Setting [6] is: measured here: total cells without miR-34 induction.
The mark [7] stands for this setting: MELAS cybrid survival, CellTiter-Glo 48 h, stronger effect = higher value.
Setting [8] is: Rieske KO mouse fibroblast survival, CellTiter-Glo 72 h.
Note: test concentration not given here.

In the case of `O=CC(O)C(O)C(O)C(O)CO` (stereo not drawn), the fold change in test [1] (setting [3]) is 0.892 (inactive); in test [1] (setting [4]), 0.805. Also, the cell count in test [1] (setting [5]) was 8030; in test [1] (setting [6]) it was 9000. For the same compound, the figures for the z-score in test [2] (setting [7]) and in test [2] (setting [8]) were -0.158 (inactive) and -0.000567, respectively.

Take `C[C@]12CCC(=O)C=C1CC[C@@H]1[C@H]2C(O)C[C@@]2(C)[C@H]1CC[C@@]2(O)C(=O)CO` (stereo partly drawn): the fold change in test [1] (setting [3]) is 0.923 (inactive); in test [1] (setting [4]) it was 0.886. The cell count in test [1] (setting [5]) was determined as 5230; in test [1] (setting [6]) it was 5670. In addition, the z-score in test [2] (setting [7]) is -0.31 (inactive); in test [2] (setting [8]), -0.201.

Take `CC1OC(OCC2OC(Oc3c(-c4ccc(OCCO)c(OCCO)c4)oc4cc(OCCO)cc(O)c4c3=O)C(O)C(O)C2O)C(O)C(O)C1O` (stereo not drawn): the fold change is 0.984 (inactive) in test [1] (setting [3]) and 0.465 in test [1] (setting [4]). Also, the results for the cell count in test [1] (setting [5]) and in test [1] (setting [6]) were 7700 and 7830, respectively. Also, the z-score in test [2] (setting [7]) is -0.513 (inactive); in test [2] (setting [8]), -0.15.

For the compound `CC1CC=CC=CC=CC=CC(O[C@@H]2OC(C)C(O)C(N)C2O)C[C@@H]2O[C@](O)(CC(O)C[C@H]3OC3C=CC(=O)O1)CC(O)C2C(=O)O` (stereo partly drawn), the results for the fold change in test [1] (setting [3]) and in test [1] (setting [4]) were 0.876 (inactive) and 1.14, respectively. Besides, the cell count stood at 7260 in test [1] (setting [5]) and 8280 in test [1] (setting [6]). The z-score in test [2] (setting [7]) was -0.47 (inactive); in test [2] (setting [8]) it was -0.427.

As to `COc1ccc(CNc2nc(N3CCCC3CO)ncc2C(=O)NCc2ncccn2)cc1Cl` (stereo not drawn), the values for the fold change in test [1] (setting [3]) and in test [1] (setting [4]) were 0.988 (inactive) and 1.09, respectively. The cell count in test [1] (setting [5]) was found to be 8210; in test [1] (setting [6]), 8300. Moreover, the z-score was -0.603 (inactive) in test [2] (setting [7]) and -0.114 in test [2] (setting [8]).

Consider `CC(=CC(=O)OCCCCCCCCC(=O)O)CC1OC[C@H](CC2O[C@H]2C(C)C(C)O)C(O)C1O` (stereo partly drawn), for which the values for the fold change in test [1] (setting [3]) and in test [1] (setting [4]) were 0.939 (inactive) and 0.638, respectively. The cell count was found to be 8270 in test [1] (setting [5]) and 8800 in test [1] (setting [6]). Further, the z-score came out at 0.679 in test [2] (setting [7]) and 5.51 in test [2] (setting [8]).

For `CC1(C)OC2C[C@H]3[C@@H]4CCC5=CC(=O)C=C[C@]5(C)[C@]4(F)C(O)C[C@]3(C)[C@@]2(C(=O)CO)O1` (stereo partly drawn), the values for the fold change in test [1] (setting [3]) and in test [1] (setting [4]) were 0.812 (inactive) and 1.01, respectively. Further, the results for the cell count in test [1] (setting [5]) and in test [1] (setting [6]) were 5100 and 6270, respectively. The z-score was -0.349 (inactive) in test [2] (setting [7]) and -0.501 in test [2] (setting [8]).

Take `COC(=O)C(CCCN=C(N)N)NS(=O)(=O)c1ccc(C)cc1` (stereo not drawn): the fold change was 0.92 (inactive) in test [1] (setting [3]) and 0.589 in test [1] (setting [4]). Besides, the results for the cell count in test [1] (setting [5]) and in test [1] (setting [6]) were 8520 and 9260, respectively. In addition, the values for the z-score in test [2] (setting [7]) and in test [2] (setting [8]) were -0.296 (inactive) and 0.752, respectively.

On to `O=C(C=Cc1ccc(O)c(O)c1)OCCc1ccccc1`, for which the fold change is 1.02 (inactive) in test [1] (setting [3]) and 0.387 in test [1] (setting [4]). Also, the cell count came to 7430 in test [1] (setting [5]) and 7300 in test [1] (setting [6]). Moreover, the results for the z-score in test [2] (setting [7]) and in test [2] (setting [8]) were -0.587 (inactive) and -2.25, respectively.

With `CCC(C)C(=O)OC1CCC=C2C=CC(C)C(CCC3CC(O)CC(=O)O3)[C@H]21` (stereo partly drawn), the fold change in test [1] (setting [3]) is 0.904 (inactive); in test [1] (setting [4]), 0.982. Also, the cell count in test [1] (setting [5]) worked out at 4680; in test [1] (setting [6]) it was 5180. Further, the z-score is -0.482 (inactive) in test [2] (setting [7]) and -0.195 in test [2] (setting [8]).

On to `CC(=O)OC1C[C@@H]2CC[C@@H]3[C@@H](CC[C@]4(C)C(OC(C)=O)C([N+]5(C)CCCCC5)C[C@@H]34)[C@@]2(C)CC1[N+]1(C)CCCCC1` (stereo partly drawn), for which the fold change in test [1] (setting [3]) was 0.982 (inactive); in test [1] (setting [4]) it was 0.749. In addition, the cell count in test [1] (setting [5]) was 10400; in test [1] (setting [6]), 10600. Also, the z-score is -0.344 (inactive) in test [2] (setting [7]) and 0.747 in test [2] (setting [8]).

Take `NC(=O)c1ncn(C2OC(CO)C(O)C2O)c1N` (stereo not drawn): the fold change in test [1] (setting [3]) is 0.801 (inactive); in test [1] (setting [4]) it was 0.953. The cell count amounted to 7500 in test [1] (setting [5]) and 9360 in test [1] (setting [6]). Further, the z-score was 0.179 (inactive) in test [2] (setting [7]) and 0.0953 in test [2] (setting [8]).

Take `CCN(CC)CCOC(=O)c1ccc(N)cc1Cl`: the fold change in test [1] (setting [3]) is 0.9 (inactive); in test [1] (setting [4]) it was 1.29. Besides, the cell count in test [1] (setting [5]) was 9150; in test [1] (setting [6]) it was 10200. Besides, the z-score was -0.309 (inactive) in test [2] (setting [7]) and -0.153 in test [2] (setting [8]).

For the compound `Nc1ncn(C2CC(O)C(CO)O2)c(=O)n1` (stereo not drawn), the fold change in test [1] (setting [3]) is 0.936 (inactive); in test [1] (setting [4]) it was 0.727. Besides, the cell count in test [1] (setting [5]) is 7530; in test [1] (setting [6]) it was 8050. Moreover, the z-score in test [2] (setting [7]) was -0.461 (inactive); in test [2] (setting [8]), 0.644.

On to `CC1(C)O[C@@H]2C[C@H]3[C@@H]4C[C@@H](F)C5=CC(=O)C=C[C@]5(C)[C@]4(F)C(O)C[C@]3(C)[C@@]2(C(=O)CO)O1` (stereo partly drawn), for which the fold change in test [1] (setting [3]) was 0.861 (inactive); in test [1] (setting [4]) it was 0.94. The results for the cell count in test [1] (setting [5]) and in test [1] (setting [6]) were 5980 and 6950, respectively. Also, the values for the z-score in test [2] (setting [7]) and in test [2] (setting [8]) were -0.367 (inactive) and -0.28, respectively.

Regarding `CC1COC2=C1C(=O)C(=O)c1c2ccc2c1CCCC2(C)C` (stereo not drawn), the fold change in test [1] (setting [3]) is 1.09 (inactive); in test [1] (setting [4]), 0.507. The cell count was 2070 in test [1] (setting [5]) and 1890 in test [1] (setting [6]). Also, the figures for the z-score in test [2] (setting [7]) and in test [2] (setting [8]) were -0.382 (inactive) and -0.5, respectively.

Take `CC1=C(CC(=O)O)c2cc(F)ccc2C1=Cc1ccc(S(C)=O)cc1` (stereo not drawn): the fold change in test [1] (setting [3]) is 0.878 (inactive); in test [1] (setting [4]), 0.667. The cell count in test [1] (setting [5]) came to 7920; in test [1] (setting [6]) it was 9010. For the same compound, the z-score in test [2] (setting [7]) was -0.193 (inactive); in test [2] (setting [8]), 0.691.

For `Cn1nccc1-c1cc(C(=O)NCc2ccc(S(C)(=O)=O)cn2)c(=O)n(-c2cccc(C(F)(F)F)c2)c1`, the figures for the fold change in test [1] (setting [3]) and in test [1] (setting [4]) were 0.851 (inactive) and 0.538, respectively. The cell count in test [1] (setting [5]) came out at 8120; in test [1] (setting [6]), 9540. Further, the z-score was -0.549 (inactive) in test [2] (setting [7]) and 0.346 in test [2] (setting [8]).

With `Cc1cc(Nc2nc(NC(C)c3ncc(F)cn3)ncc2Cl)n[nH]1` (stereo not drawn), the fold change is 1.07 (inactive) in test [1] (setting [3]) and 1.17 in test [1] (setting [4]). The cell count in test [1] (setting [5]) turned out to be 1380; in test [1] (setting [6]), 1290. Moreover, the z-score is 0.54 (inactive) in test [2] (setting [7]) and -3.57 in test [2] (setting [8]).

Regarding `C[N+]1(C)[C@@H]2CC(OC(=O)C(O)(c3cccs3)c3cccs3)C[C@H]1C1OC12` (stereo partly drawn), the fold change was 0.933 (inactive) in test [1] (setting [3]) and 0.479 in test [1] (setting [4]). In addition, the results for the cell count in test [1] (setting [5]) and in test [1] (setting [6]) were 9300 and 9960, respectively. Also, the figures for the z-score in test [2] (setting [7]) and in test [2] (setting [8]) were -0.398 (inactive) and -0.0197, respectively.

As to `C[C@]12C=CC(=O)C=C1CC[C@H]1[C@@H]3CC(O)[C@@](O)(C(=O)CO)[C@@]3(C)CC(O)[C@]12F` (stereo partly drawn), the figures for the fold change in test [1] (setting [3]) and in test [1] (setting [4]) were 0.898 (inactive) and 0.627, respectively. The cell count in test [1] (setting [5]) came to 5780; in test [1] (setting [6]), 6430. For the same compound, the results for the z-score in test [2] (setting [7]) and in test [2] (setting [8]) were 0.159 (inactive) and -0.119, respectively.

As to `CCOc1ccc(Cc2cc(C3OC(CO)C(O)C(O)C3O)ccc2Cl)cc1` (stereo not drawn), the fold change is 0.916 (inactive) in test [1] (setting [3]) and 0.801 in test [1] (setting [4]). In addition, the cell count stood at 7650 in test [1] (setting [5]) and 8340 in test [1] (setting [6]). Further, the values for the z-score in test [2] (setting [7]) and in test [2] (setting [8]) were 0.52 (inactive) and -0.097, respectively.

For the compound `CC1CN(CC(=O)Nc2ccc3c(c2)Cc2cccc(-c4cc(=O)cc(N5CCOCC5)o4)c2S3)CC(C)O1` (stereo not drawn), the results for the fold change in test [1] (setting [3]) and in test [1] (setting [4]) were 0.994 (inactive) and 1.1, respectively. In addition, the cell count in test [1] (setting [5]) was found to be 5760; in test [1] (setting [6]), 5800. For the same compound, the z-score in test [2] (setting [7]) is 2.51 (active); in test [2] (setting [8]), 1.29.
